# Screening data from PubChem BioAssay.
# Rows were chosen to be rich in hits. Some 7.3% of all compounds tested hit in one or more screens of this group.
# SMN2 splice up = qHTS Assay for Enhancers of SMN2 Splice Variant Expression; HEK293 SMN2-luciferase splicing reporter, luminescence, 30-36 h; Potency, µM (titrated, usually from 46.1 µM), for the others: at the highest dose activity change, positive = activation, hits mostly activators; 210,000 tested, 2.8% active; AID 1458, 2008; also: % of control where 0% means no effect; nearly all actives have a fitted effect of over 55% in size
#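 HEK293 cells carry an SMN2 […]–luciferase reporter in which exon 7 inclusion puts luciferase in frame. Cells were plated 10-12 h before compound addition, then incubated 30-36 h at 37C. ONE-Glo luminescence was read; sodium butyrate at 4.5 mM final served as control.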
# ELG1 genotoxic = qHTS screen for small molecules that induce genotoxicity in human embryonic kidney (HEK293T) cells expressing luciferase-tagged ELG1. 330,000 tested, 1.3% active. Potency, µM (highest dose often 46 µM), inactives show top-dose activity change, positive = activation, usual class: activators. AID 504466, 2011. HEK293T ELG1-luciferase reporter, luminescence, 16 h; also: % of control where 0% means no effect; nearly all actives have a fitted effect of over 60% in size
#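 Genotoxicity was scored as increased ELG1-luciferase reporter signal, measured by ONE-Glo luminescence (30 min, room temperature). Compound or vehicle exposure of the HEK293T reporter cells lasted 16 hr at 37°C.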
# Rab9 prom act = qHTS Assay for Rab9 Promoter Activators | Potency, µM (highest dose often 9.22 µM), inactives show top-dose activation, negative = inhibition, actives largely listed as activators | Huh7 Rab9 promoter-luciferase reporter, luminescence, 24 h | 320,000 tested, 2.8% active; also: % of control where 0% means no effect; nearly all actives have a fitted effect of over 60% in size
#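 Stable Rab9-luc Huh7, 1500 cells/well, 2 h settle; cmpd in DMSO, 24 h, 37 °C/5% CO2; luciferase reagent 10 min RT; luminescence.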
# p53 reactivation = qHTS assay for re-activators of p53 using a Luc reporter; H1299 p53-A138V BP100-luciferase reporter, luminescence, 24 h; Potency, µM (series often up to 92.2 µM), for the others: top-dose activity change, positive = activation, usual class: activators; 320,000 tested, 0.063% active; AID 504706, 2011; also: % of control where 0% means no effect; nearly all actives have a fitted effect of over 45% in size
#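 H1299 (p53-null), stable ts p53-A138V + BP100-Luc; 1000 cells/well, Opti-MEM/10% FBS; cpd 4 pt, 1:5; 24 h, 37 deg C, 5% CO2; detection reagent 10 min RT; luminescence.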
# FLuc modulator = qHTS profiling assay for firefly luciferase inhibitor/activator using purifed enzyme and Km concentrations of substrates (counterscreen for miR-21 project). 360,000 tested, 6.9% active. Luciferin 4-monooxygenase (Photinus pyralis), P08659. Potency, µM (series often up to 57.5 µM), without a hit: top-dose activity change, negative = inhibition, hits mostly inhibitors. purified FLuc, Km substrates, luminescence inhibition;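 also: plate controls were vehicle for no effect and reference inhibitor for full effect; nearly all actives have a fitted effect of over 55% in size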
# Target sequence (P08659 whole entry, looked up): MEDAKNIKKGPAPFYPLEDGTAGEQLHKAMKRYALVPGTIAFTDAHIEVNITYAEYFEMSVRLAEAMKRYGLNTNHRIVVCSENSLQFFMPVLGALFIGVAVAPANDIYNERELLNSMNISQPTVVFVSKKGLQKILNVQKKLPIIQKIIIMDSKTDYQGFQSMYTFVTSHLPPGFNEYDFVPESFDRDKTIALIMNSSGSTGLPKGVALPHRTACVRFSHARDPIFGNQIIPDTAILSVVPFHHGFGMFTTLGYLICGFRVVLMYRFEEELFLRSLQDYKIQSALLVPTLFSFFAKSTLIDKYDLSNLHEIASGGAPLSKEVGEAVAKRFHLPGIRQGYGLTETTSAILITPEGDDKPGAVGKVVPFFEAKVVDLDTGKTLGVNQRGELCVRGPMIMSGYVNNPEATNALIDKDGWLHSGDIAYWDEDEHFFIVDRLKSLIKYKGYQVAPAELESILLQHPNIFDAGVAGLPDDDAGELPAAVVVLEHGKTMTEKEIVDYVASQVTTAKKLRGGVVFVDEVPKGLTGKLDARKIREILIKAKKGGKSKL
#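 Purified P. pyralis luciferase (10nM final) with 10uM D-luciferin and 10uM ATP (Km levels) in 50mM Tris acetate pH 7.5, 10mM Mg acetate, 0.01% Tween-20, 0.05% BSA; qHTS 6-point titration, ~60 µM downward; luminescence read.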
# NPC1 prom act = qHTS Assay for NPC1 Promoter Activators | Huh7 NPC1 promoter luciferase reporter, 24 h | Potency, µM (highest dose often 9.22 µM), without a hit: at the top dose activation, hits mostly activators | 320,000 tested, 2.4% active; also: % of control where 0% means no effect; nearly all actives have a fitted effect of over 60% in size
#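 Quantitative HTS used a cell-based reporter: Huh7 cells stably bearing the NPC1 promoter upstream of luciferase were treated with compounds for 24 h, and promoter activation was read as luminescence.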
# Starred values were filed as active, the others as inactive; ? = inconclusive; . = not tested or not shown; [ ] = dose if it differs, or a comment. Calls follow the shape of the dose curve; as a rule, active = well fitted curve in the direction sought with a large enough effect; inconclusive = small, poorly fitted or top-dose-only effect, or another doubt; inactive = no such curve, though single readings can be large; an effect the other way counts as inactive or inconclusive. Potency is read from the fitted curve at half-maximal effect.
SMILES,SMN2 splice up,ELG1 genotoxic,Rab9 prom act,p53 reactivation,FLuc modulator,NPC1 prom act
Cc1cc(C)n2nc(-c3ccc(F)cc3)nc2n1,?,?,?,?,17µM*,4µM*
COc1cc(CCC(=O)NNC(=O)c2cccc(Cl)c2)cc(OC)c1OC,.,7%,-5%,-3%,-1%,-1%
CCc1ccc(-n2c(=O)c3sc4ccccc4c3n(CC(=O)NCc3ccccc3)c2=O)cc1,8%,.,.,.,-3%,.
Nc1nc2ccc(Oc3ccccc3)cc2s1,?,8.2µM*,4µM*,?,8.5µM*,2.8µM*
COc1ccc(C(=O)N=c2sccn2C)cc1,?,?,?,3%,17µM*,?
CCC(C)NCCOCCOc1ccc(F)cc1 (stereo unspecified),7%,0%,-9%,-1%,0%,-4%
CCOc1ccc(/C=C/c2nc3ccccc3n2S(=O)(=O)c2cccc(Cl)c2)cc1,5µM*,.,.,.,0.95µM*,.
O=C(Nc1nnc(C2CC2)s1)C1CCCCC1,.,13%,10%,11%,-15%,12%
CCOC(=O)c1c(NC(=O)CSc2nc(-c3ccc(OC)cc3)cc(C(F)(F)F)n2)sc(C)c1C,-3%,.,.,.,-2%,.
O=C(Nc1ccc(NC(=O)C2CC2)cn1)c1ccccc1Cl,25µM*,?,28%,?,?,27%
CS(=O)(=O)N1CCN(c2ccc(NC(=O)Cc3ccccc3)cc2)CC1,-8%,-2%,0%,-1%,3%,10%
CC(C)=CCCC(C)C1CC[C@@]2(C)C3=C(CC[C@@]12C)C1(C)CCC(O)C(C)(C)C1CC3 (stereo partly specified),-6%,.,.,.,.,.
O=C(CSc1nnc(NC(=O)c2ccco2)s1)NC1CCCCC1,8%,6%,4%,12%,19µM*,1%
CC1(C)OC(C)(C)/C(=C/Nc2ccc(O)cc2)C1=O,-6%,0%,-2%,-8%,-11%,5%
CC(C)(C)CC(=O)NCC(c1ccc2c(c1)OCO2)N1CCN(c2ccccc2)CC1 (stereo unspecified),.,.,.,.,5%,.
Cn1c(/C=C/c2ccccc2)nc2ccccc21,.,?,?,-6%,0.13µM*,0.56µM*
C(=N\Nc1cc(N2CCCCC2)ncn1)/c1ccco1,.,?,?,31%,4.8µM*,?
Cc1nc2ccccc2c2nc3ccccc3n12,4%,?,3%[1.84 µM],7%,?,7%
O=C(COc1ccccc1Cl)Nc1nc2c(s1)CCCC2,.,.,.,.,21µM*,.
CCOc1ccc(-c2cn3nc(CC(C)C)sc3n2)cc1,17%,.,.,.,2.7µM*,.
CC(C)(C)C1=CC(=Nc2ccccc2N)C=C(C(C)(C)C)C1=O,2%,1%,-8%,0%,0%,-1%
CCOC(=O)CSc1nnc(-c2ccc(Cl)cc2Cl)o1,-1%,9%,-2%,-7%,8.5µM*,1%
CC(C)(C)c1ccc(OCC(=O)Nc2ccc(-c3nc4cccnc4o3)cc2)cc1,20%,.,.,.,0%,.
CN(C)c1ccc(/C=C2\SC(N3CCCCC3)=NC2=O)cc1,.,?,20%,.,0.54µM*,?
COc1ccc(NC(=O)Cc2coc3ccc4ccccc4c23)cc1S(=O)(=O)N1CCOCC1,-17%,0%,-5%,-3%,13µM*,-4%
O=C(CSc1nc(-c2ccccc2)nc2ccccc12)Nc1cccc(C(=O)O)c1,8%,3%,2%,-1%,19µM*,-4%
NC(=O)COC(=O)c1c2c(nc3ccccc13)CCCC2,2%,-10%,6%,-5%,-4%,-6%
Cc1nc(/C=C/c2ccccc2)cc(/C=C/c2ccccc2)n1,24%,?,2%,13%,19µM*,1%
CCN1CCc2nc(NC(=O)c3ccc4c(c3)OCCO4)sc2C1,?,?,?,9%,11µM*,?
